Assay results: the supplement of paper PMC4466140

Target: AgAbp1
Assay: SPOT peptide array binding signal intensity (averaged, normalized) (arbitrary units (background-subtracted, floor 0; scale differs between SH3 domains)); higher = stronger binding of the SH3 domain to the peptide
Outline: (§1)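 Spot intensities were captured after detection with anti-GST antibody, an HRP-linked anti-mouse secondary and luminol, and quantified with Genespotter. The probes were GST-fused SH3 domains from four yeast species, produced in E. coli BL21(DE3), purified on glutathione Sepharose and incubated at 10 μg/ml overnight at 4°C on cellulose-bound synthetic 15-mer peptides with cysteines replaced by serines. Binding signal is the normalized, background-subtracted spot intensity averaged over replicates, and its arbitrary units differ between domains.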

| Binder | SPOT peptide array binding signal intensity |
| --- | --- |
| GPPPPLPPPLFPSSS | ≤ 0 |

Target: AgBbc1
Assay: as above
Outline: as §1

| Binder | SPOT peptide array binding signal intensity |
| --- | --- |
| GPPPPLPPPLFPSSS | ≤ 0 |

Target: AgBem1-D1
Assay: as above
Outline: as §1

| Binder | SPOT peptide array binding signal intensity |
| --- | --- |
| GPPPPLPPPLFPSSS | 31 |

Target: AgBzz1-D1
Assay: as above
Outline: as §1

| Binder | SPOT peptide array binding signal intensity |
| --- | --- |
| GPPPPLPPPLFPSSS | ≤ 0 |

Target: AgBzz1-D2
Assay: as above
Outline: as §1

| Binder | SPOT peptide array binding signal intensity |
| --- | --- |
| GPPPPLPPPLFPSSS | ≤ 0 |

Target: AgCyk3
Assay: as above
Outline: as §1

| Binder | SPOT peptide array binding signal intensity |
| --- | --- |
| GPPPPLPPPLFPSSS | ≤ 0 |

Target: AgFus1
Assay: as above
Outline: as §1

| Binder | SPOT peptide array binding signal intensity |
| --- | --- |
| GPPPPLPPPLFPSSS | ≤ 0 |

Target: AgHof1
Assay: as above
Outline: as §1

| Binder | SPOT peptide array binding signal intensity |
| --- | --- |
| GPPPPLPPPLFPSSS | 1830 |

Target: AgHse1
Assay: as above
Outline: as §1

| Binder | SPOT peptide array binding signal intensity |
| --- | --- |
| GPPPPLPPPLFPSSS | 62.5 |

Target: AgLsb1
Assay: as above
Outline: as §1

| Binder | SPOT peptide array binding signal intensity |
| --- | --- |
| GPPPPLPPPLFPSSS | ≤ 0 |

Target: AgLsb4
Assay: as above
Outline: as §1

| Binder | SPOT peptide array binding signal intensity |
| --- | --- |
| GPPPPLPPPLFPSSS | ≤ 0 |

Target: AgMyo5
Assay: as above
Outline: as §1

| Binder | SPOT peptide array binding signal intensity |
| --- | --- |
| GPPPPLPPPLFPSSS | 1900 |

Target: AgNbp2
Assay: as above
Outline: as §1

| Binder | SPOT peptide array binding signal intensity |
| --- | --- |
| GPPPPLPPPLFPSSS | ≤ 0 |

Target: AgRvs167
Assay: as above
Outline: as §1

| Binder | SPOT peptide array binding signal intensity |
| --- | --- |
| GPPPPLPPPLFPSSS | 1 |

Target: AgSho1
Assay: as above
Outline: as §1

| Binder | SPOT peptide array binding signal intensity |
| --- | --- |
| GPPPPLPPPLFPSSS | ≤ 0 |

Target: AgSla1-D1-D2
Assay: as above
Outline: as §1

| Binder | SPOT peptide array binding signal intensity |
| --- | --- |
| GPPPPLPPPLFPSSS | ≤ 0 |

Target: AgSla1-D3
Assay: as above
Outline: as §1

| Binder | SPOT peptide array binding signal intensity |
| --- | --- |
| GPPPPLPPPLFPSSS | ≤ 0 |

Target: CaAbp1-D1
Assay: as above
Outline: as §1

| Binder | SPOT peptide array binding signal intensity |
| --- | --- |
| GPPPPLPPPLFPSSS | 1 |

Target: CaAbp1-D2
Assay: as above
Outline: as §1

| Binder | SPOT peptide array binding signal intensity |
| --- | --- |
| GPPPPLPPPLFPSSS | ≤ 0 |

Target: CaBbc1
Assay: as above
Outline: as §1

| Binder | SPOT peptide array binding signal intensity |
| --- | --- |
| GPPPPLPPPLFPSSS | 1 |

Target: CaBem1-D1
Assay: as above
Outline: as §1

| Binder | SPOT peptide array binding signal intensity |
| --- | --- |
| GPPPPLPPPLFPSSS | 114 |

Target: CaBzz1-D1
Assay: as above
Outline: as §1

| Binder | SPOT peptide array binding signal intensity |
| --- | --- |
| GPPPPLPPPLFPSSS | 93 |

Target: CaBzz1-D2
Assay: as above
Outline: as §1

| Binder | SPOT peptide array binding signal intensity |
| --- | --- |
| GPPPPLPPPLFPSSS | 10 |

Target: CaCyk3
Assay: as above
Outline: as §1

| Binder | SPOT peptide array binding signal intensity |
| --- | --- |
| GPPPPLPPPLFPSSS | ≤ 0 |

Target: CaFus1
Assay: as above
Outline: as §1

| Binder | SPOT peptide array binding signal intensity |
| --- | --- |
| GPPPPLPPPLFPSSS | ≤ 0 |

Target: CaHof1
Assay: as above
Outline: as §1

| Binder | SPOT peptide array binding signal intensity |
| --- | --- |
| GPPPPLPPPLFPSSS | 178 |

Target: CaHse1
Assay: as above
Outline: as §1

| Binder | SPOT peptide array binding signal intensity |
| --- | --- |
| GPPPPLPPPLFPSSS | 1.5 |

Target: CaLsb1
Assay: as above
Outline: as §1

| Binder | SPOT peptide array binding signal intensity |
| --- | --- |
| GPPPPLPPPLFPSSS | ≤ 0 |

Target: CaLsb4
Assay: as above
Outline: as §1

| Binder | SPOT peptide array binding signal intensity |
| --- | --- |
| GPPPPLPPPLFPSSS | 11.5 |

Target: CaMyo5
Assay: as above
Outline: as §1

| Binder | SPOT peptide array binding signal intensity |
| --- | --- |
| GPPPPLPPPLFPSSS | 284 |

Target: CaNbp2
Assay: as above
Outline: as §1

| Binder | SPOT peptide array binding signal intensity |
| --- | --- |
| GPPPPLPPPLFPSSS | 6.5 |

Target: CaRvs167
Assay: as above
Outline: as §1

| Binder | SPOT peptide array binding signal intensity |
| --- | --- |
| GPPPPLPPPLFPSSS | 7.83 |

Target: CaRvs167-3
Assay: as above
Outline: as §1

| Binder | SPOT peptide array binding signal intensity |
| --- | --- |
| GPPPPLPPPLFPSSS | 1.5 |

Target: CaSho1
Assay: as above
Outline: as §1

| Binder | SPOT peptide array binding signal intensity |
| --- | --- |
| GPPPPLPPPLFPSSS | ≤ 0 |

Target: CaSla1-D1-D2
Assay: as above
Outline: as §1

| Binder | SPOT peptide array binding signal intensity |
| --- | --- |
| GPPPPLPPPLFPSSS | ≤ 0 |

Target: CaSla1-D3
Assay: as above
Outline: as §1

| Binder | SPOT peptide array binding signal intensity |
| --- | --- |
| GPPPPLPPPLFPSSS | ≤ 0 |

Target: ScAbp1
Assay: as above
Outline: as §1

| Binder | SPOT peptide array binding signal intensity |
| --- | --- |
| GPPPPLPPPLFPSSS | ≤ 0 |

Target: ScBbc1
Assay: as above
Outline: as §1

| Binder | SPOT peptide array binding signal intensity |
| --- | --- |
| GPPPPLPPPLFPSSS | ≤ 0 |

Target: ScBem1-D1
Assay: as above
Outline: as §1

| Binder | SPOT peptide array binding signal intensity |
| --- | --- |
| GPPPPLPPPLFPSSS | ≤ 0 |

Target: ScBzz1-D1
Assay: as above
Outline: as §1

| Binder | SPOT peptide array binding signal intensity |
| --- | --- |
| GPPPPLPPPLFPSSS | 1.5 |

Target: ScBzz1-D2
Assay: as above
Outline: as §1

| Binder | SPOT peptide array binding signal intensity |
| --- | --- |
| GPPPPLPPPLFPSSS | ≤ 0 |

Target: ScCyk3
Assay: as above
Outline: as §1

| Binder | SPOT peptide array binding signal intensity |
| --- | --- |
| GPPPPLPPPLFPSSS | ≤ 0 |

Target: ScFus1
Assay: as above
Outline: as §1

| Binder | SPOT peptide array binding signal intensity |
| --- | --- |
| GPPPPLPPPLFPSSS | ≤ 0 |

Target: ScHof1
Assay: as above
Outline: as §1

| Binder | SPOT peptide array binding signal intensity |
| --- | --- |
| GPPPPLPPPLFPSSS | 1900 |

Target: ScHse1
Assay: as above
Outline: as §1

| Binder | SPOT peptide array binding signal intensity |
| --- | --- |
| GPPPPLPPPLFPSSS | ≤ 0 |

Target: ScLsb1
Assay: as above
Outline: as §1

| Binder | SPOT peptide array binding signal intensity |
| --- | --- |
| GPPPPLPPPLFPSSS | 288 |

Target: ScLsb2
Assay: as above
Outline: as §1

| Binder | SPOT peptide array binding signal intensity |
| --- | --- |
| GPPPPLPPPLFPSSS | 12 |

Target: ScLsb3
Assay: as above
Outline: as §1

| Binder | SPOT peptide array binding signal intensity |
| --- | --- |
| GPPPPLPPPLFPSSS | 110 |

Target: ScLsb4
Assay: as above
Outline: as §1

| Binder | SPOT peptide array binding signal intensity |
| --- | --- |
| GPPPPLPPPLFPSSS | 20 |

Target: ScMyo3
Assay: as above
Outline: as §1

| Binder | SPOT peptide array binding signal intensity |
| --- | --- |
| GPPPPLPPPLFPSSS | 1490 |

Target: ScMyo5
Assay: as above
Outline: as §1

| Binder | SPOT peptide array binding signal intensity |
| --- | --- |
| GPPPPLPPPLFPSSS | 901 |

Target: ScNbp2
Assay: as above
Outline: as §1

| Binder | SPOT peptide array binding signal intensity |
| --- | --- |
| GPPPPLPPPLFPSSS | ≤ 0 |

Target: ScPex13
Assay: as above
Outline: as §1

| Binder | SPOT peptide array binding signal intensity |
| --- | --- |
| GPPPPLPPPLFPSSS | 4060 |

Target: ScRvs167
Assay: as above
Outline: as §1

| Binder | SPOT peptide array binding signal intensity |
| --- | --- |
| GPPPPLPPPLFPSSS | 32.5 |

Target: ScSho1
Assay: as above
Outline: as §1

| Binder | SPOT peptide array binding signal intensity |
| --- | --- |
| GPPPPLPPPLFPSSS | ≤ 0 |

Target: ScSla1-D1-D2
Assay: as above
Outline: as §1

| Binder | SPOT peptide array binding signal intensity |
| --- | --- |
| GPPPPLPPPLFPSSS | ≤ 0 |

Target: ScSla1-D3
Assay: as above
Outline: as §1

| Binder | SPOT peptide array binding signal intensity |
| --- | --- |
| GPPPPLPPPLFPSSS | ≤ 0 |

Target: SpAbp1-D1
Assay: as above
Outline: as §1

| Binder | SPOT peptide array binding signal intensity |
| --- | --- |
| GPPPPLPPPLFPSSS | ≤ 0 |

Target: SpBbc1
Assay: as above
Outline: as §1

| Binder | SPOT peptide array binding signal intensity |
| --- | --- |
| GPPPPLPPPLFPSSS | ≤ 0 |

Target: SpBzz1-D1
Assay: as above
Outline: as §1

| Binder | SPOT peptide array binding signal intensity |
| --- | --- |
| GPPPPLPPPLFPSSS | 683 |

Target: SpBzz1-D2
Assay: as above
Outline: as §1

| Binder | SPOT peptide array binding signal intensity |
| --- | --- |
| GPPPPLPPPLFPSSS | 4.25 |

Target: SpCyk3
Assay: as above
Outline: as §1

| Binder | SPOT peptide array binding signal intensity |
| --- | --- |
| GPPPPLPPPLFPSSS | ≤ 0 |

Target: SpHof1
Assay: as above
Outline: as §1

| Binder | SPOT peptide array binding signal intensity |
| --- | --- |
| GPPPPLPPPLFPSSS | ≤ 0 |

Target: SpHof1-2
Assay: as above
Outline: as §1

| Binder | SPOT peptide array binding signal intensity |
| --- | --- |
| GPPPPLPPPLFPSSS | ≤ 0 |

Target: SpHof1-3
Assay: as above
Outline: as §1

| Binder | SPOT peptide array binding signal intensity |
| --- | --- |
| GPPPPLPPPLFPSSS | ≤ 0 |

Target: SpHse1
Assay: as above
Outline: as §1

| Binder | SPOT peptide array binding signal intensity |
| --- | --- |
| GPPPPLPPPLFPSSS | 40.8 |

Target: SpLsb1
Assay: as above
Outline: as §1

| Binder | SPOT peptide array binding signal intensity |
| --- | --- |
| GPPPPLPPPLFPSSS | 184 |

Target: SpLsb4
Assay: as above
Outline: as §1

| Binder | SPOT peptide array binding signal intensity |
| --- | --- |
| GPPPPLPPPLFPSSS | 225 |

Target: SpMyo1
Assay: as above
Outline: as §1

| Binder | SPOT peptide array binding signal intensity |
| --- | --- |
| GPPPPLPPPLFPSSS | 1290 |

Target: SpNbp2
Assay: as above
Outline: as §1

| Binder | SPOT peptide array binding signal intensity |
| --- | --- |
| GPPPPLPPPLFPSSS | ≤ 0 |

Target: SpPex13
Assay: as above
Outline: as §1

| Binder | SPOT peptide array binding signal intensity |
| --- | --- |
| GPPPPLPPPLFPSSS | ≤ 0 |

Target: SpRvs167
Assay: as above
Outline: as §1

| Binder | SPOT peptide array binding signal intensity |
| --- | --- |
| GPPPPLPPPLFPSSS | 1430 |

Target: SpSla1-D1-D2
Assay: as above
Outline: as §1

| Binder | SPOT peptide array binding signal intensity |
| --- | --- |
| GPPPPLPPPLFPSSS | ≤ 0 |

Target: SpSla1-D3
Assay: as above
Outline: as §1

| Binder | SPOT peptide array binding signal intensity |
| --- | --- |
| GPPPPLPPPLFPSSS | ≤ 0 |
